From PubChem BioAssay (Tox21)
“And” between values parts separate entries of the source, which are not always exact repeats. Equal values may be shown once. Results filed as inconclusive are left out. Where a call stands in place of a potency, no number is given. Some compounds were tested as several samples or in several runs, with calls that do not always agree. The source made the active and inactive calls. Unless noted, the call rests on the fitted dose curve; in most records, active means well fitted curve in the direction sought with a large enough effect in the repeat runs; inconclusive means weak or mixed curves; inactive means no such curve, though single readings can be large; an effect the other way counts as inactive or inconclusive.

How the values were obtained:
[1] = qHTS assay to identify small molecule agonists of the hypoxia (HIF-1) signaling pathway - cell viability counter screen (AID 1224844; calls by dose curve; further: nearly all actives have a fitted effect of over 50% in size; further: potency means the concentration at half of the fitted maximal effect)
Outline: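 Viability counter screen: HRE-bla ME-180 cells plated 5 hrs before compound addition, treated 17 hrs at 37C and 5% CO2, then CellTiter-Glo added after the FRET reporter read; luminescence after 30 min.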

[2] = qHTS RealTime-Glo MT Cell Viability Assay in HepG2 cells - 24 hour (AID 1224867); further: nearly all actives have a fitted effect of over 50% in size; further: potency means the concentration at half of the fitted maximal effect
Outline: (§1)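 Viability was tracked continuously by NanoLuc luminescence from prosubstrate reduced by living HepG2 cells, at successive time points over 40 h of compound exposure. Cells with reagent were preincubated 5 h at 37 °C before compound addition.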

[3] = qHTS RealTime-Glo MT Cell Viability Assay in HEK293 cells - 32 hour (AID 1224868); further: nearly all actives have a fitted effect of over 50% in size; further: potency means the concentration at half of the fitted maximal effect
Outline: (§2)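 Viability tracked continuously by luminescence as live cells reduce a prosubstrate for NanoLuc; HEK293 cells preincubated 5 h, compound-treated at 37 C, and read at 0, 8, 16, 24, 32 and 40 h.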

[4] = A CellTox Green Cytotoxicity Assay to monitor cytotoxicity in HEK293 cells - 0 hour (AID 1224869); further: nearly all actives have a fitted effect of over 50% in size
Outline: (§3)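 Dead-cell fluorescence measured kinetically: asymmetric cyanine dye, HEK293, 600 cells/well, 5 h settle, 23 nL cpd/DMSO, 37 C, reads 0–40 h every 8 h.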

[5] = A CellTox Green Cytotoxicity Assay to monitor cytotoxicity in HEK293 cells - 40 hour (AID 1224871); further: nearly all actives have a fitted effect of over 45% in size; further: potency means the concentration at half of the fitted maximal effect
Outline: as §3

[6] = qHTS RealTime-Glo MT Cell Viability Assay in HEK293 cells - 16 hour (AID 1224872); further: nearly all actives have a fitted effect of over 50% in size; further: potency means the concentration at half of the fitted maximal effect
Outline: as §2

[7] = qHTS RealTime-Glo MT Cell Viability Assay in HepG2 cells - 8 hour (AID 1224873); further: nearly all actives have a fitted effect of over 55% in size; further: potency means the concentration at half of the fitted maximal effect
Outline: (§4)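 HepG2 cells (600/well) mixed with RealTime-Glo MT reagent, settled 5 h at 37 C/5% CO2 before compound addition. Nonlytic NanoLuc luminescence from viable-cell prosubstrate reduction read repeatedly during 40 h treatment at 37 C.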

[8] = qHTS RealTime-Glo MT Cell Viability Assay in HEK293 cells - 40 hour (AID 1224874); details: RealTime-Glo luminescence; max response: stronger effect = lower value; further: nearly all actives have a fitted effect of over 50% in size; further: potency means the concentration at half of the fitted maximal effect
Outline: (§5)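 600 HEK293 cells per well, dispensed already mixed with RealTime-Glo MT reagents. Compound dosing came 5 h later. The same wells were read for luminescence at 0, 8, 16, 24, 32 and 40 h of exposure at 37 C.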

[9] = A CellTox Green Cytotoxicity Assay to monitor cytotoxicity in HEK293 cells - 24 hour (AID 1224875); further: nearly all actives have a fitted effect of over 45% in size; further: potency means the concentration at half of the fitted maximal effect
Outline: as §3

[10] = A CellTox Green Cytotoxicity Assay to monitor cytotoxicity in HepG2 cells - 24 hour (AID 1224878); further: nearly all actives have a fitted effect of over 45% in size; further: potency means the concentration at half of the fitted maximal effect
Outline: (§6)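 First, HepG2 cells (600/well) mixed with reagent were plated; second, after 5 h at 37 C they received compounds via pintool; third, fluorescence was measured at 0 h through 40 h at 8 h intervals.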

[11] = A CellTox Green Cytotoxicity Assay to monitor cytotoxicity in HepG2 cells - 40 hour (AID 1224879); further: nearly all actives have a fitted effect of over 40% in size; further: potency means the concentration at half of the fitted maximal effect
Outline: as §6

[12] = qHTS RealTime-Glo MT Cell Viability Assay in HEK293 cells - 0 hour (AID 1224880); further: top concentration of the series differs between compounds; nearly all actives have a fitted effect of over 45% in size
Outline: as §5

[13] = qHTS assay to identify small molecule antagonists of the estrogen related receptor (ERR) signaling pathway from Tox21 library (AID 1224848); further: nearly all actives have a fitted effect of over 50% in size; further: potency means the concentration at half of the fitted maximal effect
Outline: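 Compounds dissolved in DMSO are pin-transferred onto ERR reporter cells (2,000 per well) that have settled for 6 h at 37 C. Plates then incubate 18 h at 37 C before ONE-Glo luciferase reagent and a luminescence read 30 min later.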

[14] = qHTS assay to identify small molecule agonists of the estrogen related receptor (ERR) signaling pathway from Tox21 library (AID 1224849; calls by dose curve; further: nearly all actives have a fitted effect of over 15% in size); details: ERR reporter cell line, ONE-Glo luciferase, 18 h
Outline: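 Quantitative HTS in agonist format: NTP ERR cell line, compounds transferred in DMSO after 6 h plating, 18 h incubation at 37 C, ONE-Glo luminescence endpoint.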

[15] = qHTS RealTime-Glo MT Cell Viability Assay in HepG2 cells - 32 hour (AID 1224877); further: nearly all actives have a fitted effect of over 55% in size; further: potency means the concentration at half of the fitted maximal effect
Outline: as §1

[16] = A CellTox Green Cytotoxicity Assay to monitor cytotoxicity in HepG2 cells - 16 hour (AID 1224876); further: nearly all actives have a fitted effect of over 45% in size; further: potency means the concentration at half of the fitted maximal effect
Outline: as §6

[17] = qHTS RealTime-Glo MT Cell Viability Assay in HepG2 cells - 40 hour (AID 1224870); further: nearly all actives have a fitted effect of over 50% in size; further: potency means the concentration at half of the fitted maximal effect
Outline: as §4

[18] = qHTS assay to identify small molecule agonists of H2AX - cell viability counter screen (AID 1224847; calls by dose curve; further: nearly all actives have a fitted effect of over 30% in size; further: potency means the concentration at half of the fitted maximal effect)
Outline: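 Counter-screen for viability: CellTiter-Glo ATP luminescence read after 3 h compound treatment (15-point titration, 0.76% DMSO final) of CHO-K1 cells at 37C, with 30 min room-temperature reagent incubation.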

| SMILES | Potency [1] | Potency [2] | Potency [3] | Potency [4] | Potency [5] | Potency [6] | Potency [7] | Potency [8] | Potency [9] | Potency [10] | Potency [11] | Potency [12] | Potency [13] | activity change, positive = activation ([14]; at 42.5 µM (top of the series)) | max response [8] | Potency [15] | Potency [16] | activity change, positive = activation ([14]; at 92.4 µM (top of the series)) | Potency [17] | Potency [18] |
| --- | --- | --- | --- | --- | --- | --- | --- | --- | --- | --- | --- | --- | --- | --- | --- | --- | --- | --- | --- | --- |
| CCN(CC)CCOc1ccc(/C(=C(\Cl)c2ccccc2)c2ccccc2)cc1 | 39.7 µM (active) | 28.1 µM (active) and 23.9 µM (active) | 14.1 µM (active) and 19 µM (active) | inactive | 19.9 µM (active) and 23.9 µM (active) | 14.1 µM (active) and 21.3 µM (active) | 31.6 µM (active) | 12.6 µM (active) and 19 µM (active) | 31.6 µM (active) and 23.9 µM (active) | 19.9 µM (active) and 21.3 µM (active) | 17.7 µM (active) and 16.9 µM (active) | inactive |  |  |  |  |  |  |  |  |
| CC(C)C(=O)c1c(C(C)C)nn2ccccc12 | inactive |  | inactive | inactive | inactive | inactive | inactive |  | inactive |  | inactive | inactive | inactive | -9.6% (inactive) | -0.81% (inactive) | inactive |  |  |  |  |
| CC[C@H]1CN2CCc3cc(OC)c(OC)cc3[C@@H]2C[C@@H]1C[C@H]1NCCc2cc(OC)c(OC)cc21 | inactive |  | 15.5 nM (active) and 42.5 nM (active) | inactive | 55.1 µM (active) |  | inactive | 13.9 nM (active) and 42.5 nM (active) | inactive | 49.2 µM (active) and 26.8 µM (active) | 49.2 µM (active) and 16.9 µM (active) | inactive |  |  |  |  | inactive |  |  |  |
| CC(C)(C)c1ccc(O)c(C(C)(C)C)c1 | 43.5 µM (active) |  | 38.7 µM (active) | inactive | 24.4 µM (active) and 34.7 µM (active) | 34.5 µM (active) | 38.9 µM (active) | 38.7 µM (active) | 21.8 µM (active) and 34.7 µM (active) | 48.8 µM (active) and 43.6 µM (active) | 48.8 µM (active) and 43.6 µM (active) | inactive | 54.3 µM (active) and 61.1 µM (active) |  | -25% (inactive) |  | 48.8 µM (active) and 43.6 µM (active) | -41% (inactive) and -33.5% (inactive) | inactive |  |
| CC(C)(C)c1cc(C(C)(C)C)c(O)c(C(C)(C)C)c1 |  | inactive | inactive | inactive | 54.9 µM (active) and 34.7 µM (active) | inactive | inactive |  | 54.9 µM (active) and 38.9 µM (active) | 54.9 µM (active) | 49 µM (active) | inactive |  |  | -7.81% (inactive) | inactive |  |  | inactive |  |
| CCn1c2ccccc2c2cc(N)ccc21 | inactive | inactive | inactive | inactive | inactive | inactive | inactive |  | inactive |  | inactive | inactive | 34 µM (active) |  | -18.5% (inactive) and -3.18% (inactive) and -13.8% (inactive) | inactive | inactive | -48% (inactive) and -30.3% (inactive) and -32.3% (inactive) | inactive |  |
| c1ccc2c(c1)-c1cccc3c1c-2cc1ccccc13 | 33.9 µM (active) | inactive | inactive | inactive | inactive |  | inactive |  | inactive |  | 1.91 µM (active) and inactive | inactive |  |  | 1.04% (inactive) | inactive | inactive |  | inactive | 78.2 µM (active) and 89.8 µM (active) |
| CN(C)c1ccc2nc3ccc(=[N+](C)C)cc-3sc2c1 | 5.92 µM (active) and 43.6 µM (active) and inactive | 16.7 µM (active) and 12.3 µM (active) and 19 µM (active) | 1.87 µM (active) and 1.74 µM (active) and 2.68 µM (active) | inactive | inactive | 2.97 µM (active) and 3.09 µM (active) and 2.68 µM (active) | 9.39 µM (active) and 19.5 µM (active) and 19 µM (active) | 1.67 µM (active) and 1.55 µM (active) and 2.68 µM (active) | inactive | inactive | inactive | inactive | 739 nM (active) and 433 nM (active) and 473 nM (active) | -59.7% (inactive) and -55.3% (inactive) |  | 21 µM (active) and 12.3 µM (active) and 19 µM (active) | inactive | -71.3% (inactive) |  |  |
| O=C(O[C@@H]1Cc2c(O)cc(O)cc2O[C@@H]1c1cc(O)c(O)c(O)c1)c1cc(O)c(O)c(O)c1 | inactive |  | 7.48 µM (active) | inactive | inactive | 11.9 µM (active) | inactive | 7.48 µM (active) | inactive | inactive | inactive | inactive |  |  |  |  | inactive |  |  | inactive |
| CC(C)(C)c1ccccc1 | inactive | inactive | inactive | inactive | inactive | inactive | inactive |  | inactive |  | inactive | inactive | inactive |  | 0.372% (inactive) |  | inactive | 0.862% (inactive) | inactive |  |
| CC(C)CCCCCCc1ccc(O)cc1 | 11.2 µM (active) | 22.3 µM (active) and inactive | 2.23 µM (active) | inactive | 19.8 µM (active) and 38.9 µM (active) | 3.96 µM (active) |  | 1.25 µM (active) | 28 µM (active) and 38.9 µM (active) | 22.3 µM (active) and 38.9 µM (active) | 14 µM (active) and 43.6 µM (active) | inactive |  |  |  | 19.8 µM (active) and inactive | 44.4 µM (active) and 27.5 µM (active) |  | 25 µM (active) and inactive |  |
| CCCCC(CC)COC(=O)CC(C(=O)OCC(CC)CCCC)S(=O)(=O)O (stereo not given) | 26.5 µM (active) and 21.9 µM (active) |  |  | inactive | 24.5 µM (active) |  | inactive |  | 21.9 µM (active) | 42 µM (active) and 38.9 µM (active) | 42 µM (active) and 43.6 µM (active) | inactive |  |  |  |  | 33.4 µM (active) and 38.9 µM (active) |  | inactive | 86.4 µM (active) and 80 µM (active) |
| Nc1cc(S(=O)(=O)O)cc2cc(S(=O)(=O)O)cc(O)c12 | inactive and 4.9 µM (active) | inactive | inactive | inactive | inactive | inactive | inactive |  | inactive |  | inactive | inactive |  |  | -12.9% (inactive) |  | inactive |  | inactive | inactive |
| Cc1ccc(S(=O)(=O)Oc2ccc(N=Nc3ccc(-c4ccc(N=Nc5c(O)ccc6cc(S(=O)(=O)O)cc(S(=O)(=O)O)c56)c(C)c4)cc3C)cc2)cc1 | inactive |  | inactive | inactive | inactive | inactive |  |  | inactive | inactive | inactive |  | 27.4 µM (active) | -13.6% (inactive) | -0.0985% (inactive) |  |  | -34.2% (inactive) |  |  |
